According to publication PMC4336329 (PLoS ONE, 2015):
In all, about 310,000 compounds went through this assay and about 2,200 (0.71%) showed an effect of 50% or more. The effect is printed as a negative number. This is one part of a sample in which strong results are shown more often than they occur.

Molecular target: human ether-à-go-go-related gene (hERG) potassium channel (human, UniProt Q12809)
Test: primary screen, population patch clamp on CHO cells stably expressing hERG; higher = less effect of the substance

Chain of human ether-à-go-go-related gene (hERG) potassium channel (Q12809 whole entry, looked up): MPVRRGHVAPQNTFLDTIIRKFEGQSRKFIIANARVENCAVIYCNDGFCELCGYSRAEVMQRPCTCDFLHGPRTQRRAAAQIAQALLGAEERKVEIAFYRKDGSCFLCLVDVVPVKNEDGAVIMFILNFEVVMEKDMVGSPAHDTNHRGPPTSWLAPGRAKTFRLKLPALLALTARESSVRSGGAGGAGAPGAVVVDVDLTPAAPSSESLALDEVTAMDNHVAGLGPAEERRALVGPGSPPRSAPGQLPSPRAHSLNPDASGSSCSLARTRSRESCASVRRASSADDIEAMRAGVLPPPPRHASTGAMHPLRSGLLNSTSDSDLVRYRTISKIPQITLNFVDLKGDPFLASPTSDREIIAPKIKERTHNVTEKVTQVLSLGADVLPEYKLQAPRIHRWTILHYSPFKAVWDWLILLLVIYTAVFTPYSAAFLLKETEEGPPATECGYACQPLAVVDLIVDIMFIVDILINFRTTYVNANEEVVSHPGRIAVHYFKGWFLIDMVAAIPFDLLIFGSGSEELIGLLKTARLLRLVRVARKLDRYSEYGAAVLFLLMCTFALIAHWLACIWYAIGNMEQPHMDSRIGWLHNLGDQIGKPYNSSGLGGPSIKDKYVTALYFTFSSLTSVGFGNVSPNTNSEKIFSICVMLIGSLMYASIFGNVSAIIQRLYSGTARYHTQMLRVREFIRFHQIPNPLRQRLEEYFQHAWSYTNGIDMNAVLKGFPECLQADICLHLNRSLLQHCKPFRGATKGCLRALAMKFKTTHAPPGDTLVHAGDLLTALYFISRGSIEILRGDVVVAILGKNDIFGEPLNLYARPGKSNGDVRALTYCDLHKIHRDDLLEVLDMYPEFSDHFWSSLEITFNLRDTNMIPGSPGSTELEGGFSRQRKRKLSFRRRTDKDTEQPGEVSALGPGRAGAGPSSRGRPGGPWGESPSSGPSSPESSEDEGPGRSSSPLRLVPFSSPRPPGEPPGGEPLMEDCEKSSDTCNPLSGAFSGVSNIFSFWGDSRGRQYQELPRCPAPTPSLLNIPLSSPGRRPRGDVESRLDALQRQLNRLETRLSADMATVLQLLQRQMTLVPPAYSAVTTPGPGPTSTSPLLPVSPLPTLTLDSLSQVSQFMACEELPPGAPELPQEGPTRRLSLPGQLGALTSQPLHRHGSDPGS

SMILES | hERG current change (%, negative = inhibition) at 1uM [%]
COc1cc(C(C)=O)ccc1OCCCN1CCC(Cc2ccccc2)CC1.O=C(O)C(=O)O | -82.8
O=C(O)c1ccc(NCc2ccc3c(c2)OCO3)cc1 | 10.6
CC(=O)Nc1cccc(C(=O)OCc2ccc([N+](=O)[O-])cc2)c1 | -13.5
COC(=O)c1cc(S(=O)(=O)Nc2cccc(S(N)(=O)=O)c2)oc1C | 8.79
Cn1c(=O)[nH]c(=O)c2c1nc(SCCN1CCOCC1)n2CCCc1ccccc1 | -6.15
O=C(N/C(=C\c1ccco1)C(=O)N1CCCC1)c1ccccc1 | 14.4
O=C(CCc1nnc2n(CCc3ccccc3)c(=O)c3ccccc3n12)NCCCN1CCCCC1 | -9.25
CC(C)c1cc(NCCCN2CCOCC2)n2c(nc3ccccc32)c1C#N | -55.7
COc1ccc(CCNC(=O)c2cccc([N+](=O)[O-])c2)cc1OC | 3.3
CCCOC(=O)c1ccc(NS(=O)(=O)c2cccs2)cc1 | 8.05
COc1ccc(C)cc1S(=O)(=O)N(CC(=O)N1CCOCC1)c1cc(C)cc(C)c1 | -52
Cc1ccc(S(=O)(=O)N(CC(=O)NCc2ccncc2)Cc2ccc(F)cc2)cc1 | -75
Cc1cc2cc(C(c3nnnn3Cc3ccco3)N3CCCCC3)c(=O)[nH]c2cc1C (stereo not drawn) | 6.29
CC(C)C[C@H](NC(=O)c1[nH]cnc1C(=O)N[C@@H](Cc1ccccc1)C(=O)OCc1ccccc1)C(=O)OCc1ccccc1 | 10.2
COc1ccc(CCNC(=O)c2ccc3c(=O)n(Cc4ccco4)c(=S)[nH]c3c2)cc1OC | 13.6
O=c1[nH]c2cc3c(cc2cc1CN(Cc1ccco1)C(=S)NCC1CCCO1)OCCO3 (stereo not drawn) | 15.1
O=C1[C@H]2[C@@H](C(=O)N1c1cc(Cl)cc(Cl)c1)[C@]1(C(=O)Nc3ccccc31)N1CCC[C@@H]21 | 4.86
COc1ccc(NC(=O)c2ccc(-n3cccn3)nc2)c(OC)c1 | 17.4
O=C(CCS(=O)(=O)c1ccc2c(c1)NC(=O)CO2)NCCc1ccccc1 | 9.02
Cc1ccc(SCC(=O)Nc2ccc(C(=O)Nc3ccc(O)cc3)cc2)cc1 | 12.6
CCOc1ccc2nc(N3CCC(C(=O)N4CCN(C5CCCCC5)CC4)CC3)sc2c1 | -8.64
CCOC(=O)c1ccc(NC(=O)[C@@H](NC(N)=O)C(C)C)cc1 | -0.13

SMILES | hERG current change (%, negative = inhibition) at 1uM [%]
O=[N+]([O-])c1ccc(-n2nncc2-c2ccc(Cl)cc2)cc1 | -60.4
COc1ccc(OCC(=O)NNC(=O)C(=O)Nc2cc(OC)ccc2OC)cc1 | 13.5
CCNC(=O)C1(c2ccccc2)CCCC1 | 5.42
Cc1cccn2c(=O)c3cc(C(=O)NCC4CCCO4)c(=N)n(C4CCCC4)c3nc12 (stereo not drawn) | -80.3
CCCCn1c(O)c(C(=O)/C=C/c2ccc3c(c2)OCO3)c(=O)[nH]c1=O | 11.9
O=C(CN1CCN(C(=O)C2CCC2)CC1)Nc1ccc(F)cc1 | -27.3
COc1ccccc1C(=O)C1CCCN(Cc2cccc3nccnc23)C1 (stereo not drawn) | -45
O=C(O)CC(c1cccc(O)c1)N1Cc2ccccc2C1=O (stereo not drawn) | 12
CC(=O)c1ccc(N2CCN(C(=O)C3CCCN3S(=O)(=O)c3cccc4nsnc34)CC2)cc1 (stereo not drawn) | 14.6
COc1ccc(CCNC(=O)CNS(=O)(=O)c2ccc(Br)s2)cc1OC | 1.45
O=C(NCCCCc1ccccc1)C12CN(Cc3ccccc3)CC1C(c1cccc([N+](=O)[O-])c1)=NO2 (stereo not drawn) | 10.9
CCOc1ccc(-c2cc(C)[n+](CCO)c(-c3ccc(OCC)cc3)c2)cc1.[O-][Cl+3]([O-])([O-])[O-] | 1.92
Cc1ccc(C(=O)c2coc3ccc(O)c(CN4CCN(C)CC4)c23)cc1 | -25.5
O=C(c1ccc(=O)[nH]c1)N1CCN(S(=O)(=O)c2ccc3ccccc3c2)CC1 | 6.52
CCOC(=O)Nc1c(C(=O)OC)[nH]c2cc(OC)ccc12 | -3.1
CCOc1ccc(C2=CSC3=NCCN23)cc1Cl | 10.2
Cc1cc(N2C3CCC2CC(O)(c2ccc(F)cc2)C3)nc(-c2ccccc2)n1 (stereo not drawn) | 9
CC(C)(C)OC(=O)N1CCC(c2cc(-c3cccs3)n[nH]2)CC1 | 4.89
COc1ccc(N2CCN(CCC(N)=O)CC2)cc1 | 14.6
Cc1cc(C)nc(SCc2ccc([N+](=O)[O-])cc2)n1 | 6.29
CN1C(=O)C2(C(C#N)=C(N)Oc3c2oc(CO)cc3=O)c2ccccc21 (stereo not drawn) | 12
OC(CNCC1(N2CCCCC2)CCCCC1)COc1ccc(Cl)cc1Cl (stereo not drawn) | -74.2

SMILES | hERG current change (%, negative = inhibition) at 1uM [%]
COCCN(CC1CCCN(C2Cc3ccccc3C2)C1)C(=O)CCC(C)=O (stereo not drawn) | 7.77
CC(=O)c1ccc(NC(=O)COC(=O)c2c[nH]c3ccccc23)cc1 | 14.4
O=C(COC(=O)Cc1cccc(C(F)(F)F)c1)NC1CC1 | 10.7
Cc1ccsc1C(=O)C1CCCN(Cc2ccn[nH]2)C1 (stereo not drawn) | 9.05
Cc1ccc2c(CN3CCCCC3)cc(=O)oc2c1 | 6.38
O=c1nc2n(c3ncccc13)CCC2 | 16.1
O=C(c1ccco1)N1CCN(C(=O)C2CC(=O)N(c3ccc(Cl)cc3)C2)CC1 (stereo not drawn) | -80.2
Cl.N=c1n(CCN2CCOCC2)c2ccccc2n1CC(O)COc1ccccc1 (stereo not drawn) | -3.77
CCS(=O)(=O)N1Cc2ccccc2CC1C(=O)Nc1ncc(C)s1 (stereo not drawn) | 7.83
Cc1ccc(N(CC(O)CN2CCCCC2)S(=O)(=O)c2ccccc2)cc1 (stereo not drawn) | -68.7
O=C(CSc1ccc2nnc(-c3ccccc3)n2n1)NCc1ccco1 | -65.8
COC(=O)c1cc(S(=O)(=O)NCC2CCN(Cc3ccc(Cl)cc3)CC2)c[nH]1 | -59.6
COc1ccccc1NS(=O)(=O)c1ccc(C)c(C(=O)NCC2CCCO2)c1 (stereo not drawn) | -14.5
CC(C)CN1CCC(=O)N([C@H](CO)c2ccccc2)CC1 | 12.6
Cc1ccc(Nc2nc(N)nc(CN3CCN(c4ccccc4)CC3)n2)cc1Cl | -10.8
COc1ccc(CC2(CO)CCN(C/C=C/c3ccccc3OC)CC2)cc1 | -71.4
O=C(NCCCCCCNC(=O)NCc1ccco1)NCc1ccco1 | 6.09
CCOC(=O)c1cnc(-n2nc(C)cc2C)nc1Nc1ccc(O)cc1 | 14.2
CC1(C)Cc2c(cnn2-c2ccc(F)cc2)C(NC(=O)c2ccoc2)C1 (stereo not drawn) | -95.7
O=C(Nc1cnccn1)C1c2ccccc2Oc2ccccc21 | 0.161
COCCCNCCCCOc1ccc(Br)cc1Cl.O=C(O)C(=O)O | -61.5
Cc1cc(C(=O)NC2=NCCS2)cs1 | -13

SMILES | hERG current change (%, negative = inhibition) at 1uM [%]
CC(=O)c1ccc(S(=O)(=O)Nc2ccccc2C(=O)NC2CC2)cc1 | 9.72
CCN(CC)CCNCc1ccc(Br)cc1OCC(=O)NCc1ccccc1.Cl | -7.7
CCOC(=O)CC1Sc2ccccc2NC1=O (stereo not drawn) | -7.75
CCOC(=O)C1(CCc2ccccc2)CCN(Cc2cc(OC)c(OC)cc2OC)CC1 | -68.1
COc1ccc(/C=C(/NC(=O)c2ccccc2)C(=O)N2CCCC2)cc1OC | 14.3
O=CNc1ccc(OP(=O)(Oc2ccccc2)Oc2ccccc2)cc1 | 1.71
CCC1(CC)C(=O)NC(=O)NC1=NCCc1c[nH]c2ccccc12 | 21.2
O=P1(O)C=C(c2ccccc2)OC(c2ccccc2)=C1 | 14.1
O=C(O)c1ccc(NS(=O)(=O)c2cc(Cl)ccc2Cl)cc1O | 4.19
CCCCCCCCC[n+]1cccc2c3ccccc3ccc21.[Br-] | -91.7
CCN1/C(=C2\C(=O)N(c3ccccc3)N=C2C)C=Cc2cc(C)ccc21 | -1.41
CC(C)=CCN1CCC(n2nccc2NC(=O)c2ccccc2Cl)CC1 | -43
O=C(O)c1ccc(CSc2nnnn2-c2ccc(F)cc2)cc1 | 6.99
O=C(c1ccc2c(c1)OCO2)C1CCCN(Cc2ccc(F)c(F)c2)C1 (stereo not drawn) | 5.03
Brc1ccccc1OCCCN1CCCC1.O=C(O)C(=O)O | 8.64
Nc1nc(CN2CCc3ccccc3C2)nc(Nc2ccccc2)n1 | -10.8
Cc1ccc2c(c1)NC(=O)C(CC(=O)NCCCN1CCCCC1)O2 (stereo not drawn) | 6.37
COc1ccc(N(C(=O)/C=C/c2ccccc2)C2=CC3CCC(C2)N3C)cc1.Cl (stereo not drawn) | -70.3
Cc1ccccc1NC(=O)CSc1ccc2nnc(-c3ccccn3)n2n1 | 7.85
Fc1ccccc1CNc1ccc(Cl)cc1 | 12.8
C=CCNC(=O)c1onc(CSc2cccc(OC)c2)c1C(=O)O | 18.7
